Assay results taken from PubChem BioAssay.
The source made the active and inactive calls.

Assays:
[1] = tested on: Plasmodium falciparum Sir2 (PF13_0152, Sir2A); experiment: pfSir2 binders on small-molecule microarrays, primary screen, biochemical, small-molecule microarray, 635 nm fluorescence (AID 1098); settings: small-molecule microarray binding, fluorescence 635 nm; higher = more signal;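 note: score merges spot fluorescence intensity with its signal-to-noise ratio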
[2] = small-molecule microarray binders of probe aDKK1, primary screen, biochemical, biotinylated probe, 635/667 nm fluorescence (AID 1099); settings: higher = more signal;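 note: score merges 667nm spot fluorescence with signal to noise across triplicate slides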
[3] = small-molecule microarray binders of probe aCHRDL2, primary screen, biochemical, biotinylated probe, 635/667 nm fluorescence (AID 1100); settings: higher = more signal
[4] = splicing luciferase reporter signal modulators, primary screen, spliceosome inhibition project, cell-based, HEK293, splice +/- reporter (AID 1101); settings: luminescence, 24 h, higher = more signal, called active from +8 up or from −8 down;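 note: HEK293 cells carrying a splicing-competent luciferase reporter gene; test concentration not given here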
[5] = target: Fibroblast growth factor 10 (Homo sapiens) (UniProt O15520); experiment: FGF10 binders on small-molecule microarrays, primary screen, biochemical, small-molecule microarray, 635 nm fluorescence (AID 1102); settings: FGF10 binding, fluorescence 635 nm, higher = more signal
[6] = tested on: glycogen synthase kinase-3 (GSK3A per assay name; protocol says GSK3B); experiment: GSK3 binders on small-molecule microarrays, primary screen, biochemical, small-molecule microarray, 635 nm fluorescence, GSK3A (AID 1103); settings: small-molecule microarray binding, fluorescence 635 nm; higher = more signal; note: the record names both GSK3A and GSK3B
[7] = target: Epidermal growth factor receptor (Homo sapiens) (UniProt P00533); experiment: EGFR binders on small-molecule microarrays, primary screen, biochemical, small-molecule microarray, 635 nm fluorescence (AID 1104); settings: EGFR binding, higher = more signal;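 note: score merges 667 nm emission intensity with spot signal to noise over triplicate slides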
[8] = target: Follistatin-related protein 3 (Homo sapiens) (UniProt O95633); experiment: FSTL3 binders on small-molecule microarrays, primary screen, biochemical, small-molecule microarray, 635 nm fluorescence (AID 1105); settings: FSTL3 binding, higher = more signal;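 note: score merges emission near 667 nm and signal to noise per printed spot across three slides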
[9] = target: Dickkopf-related protein 1 (Homo sapiens) (UniProt O94907); experiment: DKK1 binders on small-molecule microarrays, primary screen, biochemical, small-molecule microarray, 635 nm fluorescence scan (AID 1106); settings: DKK1 binding, higher = more signal;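 note: score merges emission near 667 nm with signal to noise over three replicate slides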
[10] = tested on: Inhibin beta A chain (activin A); experiment: INHBA (activin A) binders on microarrays, primary screen, biochemical, small-molecule microarray, 635 nm fluorescence scan (AID 1107); settings: small-molecule microarray binding, higher = more signal;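 note: mouse activin A protein probed at 4.33 µg/mL on printed slides; score merges bound-protein fluorescence near 667 nm with spot signal-to-noise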
[11] = tested on: Human papillomavirus type 1a protein E7 (residues 44-93); experiment: HPV1a E7 fragment binders on microarrays, primary screen, biochemical, small-molecule microarray, residues 44-93, 635 nm fluorescence (AID 1108); settings: small-molecule microarray binding, fluorescence 635 nm; higher = more signal;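 note: E7 fragment applied at 1 µg/mL in TBST for 1 h at 4 C; score combines spot fluorescence with its signal to noise ratio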
[12] = modulators of HCV replicon luciferase signal, primary screen, HCV replication inhibitor project, Huh7 cells, luciferase reporter (AID 1109); settings: 48 h, higher = more signal;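 note: huh7 hepatoma cells harbouring a luciferase neomycin HCV replicon reporter; luciferase luminescence as measure of HCV replicon replication; test concentration not given here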
[13] = target: Left-right determination factor 2 (Homo sapiens) (UniProt O00292); experiment: LEFTY2 binders on small-molecule microarrays, primary screen, biochemical, small-molecule microarray, 635 nm fluorescence scan (AID 1110); settings: LEFTY2 binding, higher = more signal
[14] = target: Calmodulin-1 (Homo sapiens) (UniProt P0DP23); experiment: CALM1 binders on microarrays, EGTA buffer, profiling panel, biochemical, small-molecule microarray, Cy5-labelled CALM1 (AID 1111); settings: Cy5-CALM1 binding fluorescence, higher = more signal;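 note: labelled calmodulin applied in Tris saline Tween buffer holding calcium plus EGTA and DTT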
[15] = target: Calmodulin-1 (Homo sapiens) (UniProt P0DP23); experiment: calcium-bound CALM1 binders on microarrays, profiling panel, artefact control for SMM control-protein annotation, biochemical, small-molecule microarray, Cy5-labelled CALM1, plus calcium (AID 1112); settings: Cy5-CALM1 binding fluorescence, higher = more signal;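 note: score merges spot fluorescence with signal to noise from triplicate slides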
[16] = small-molecule microarray binders of probe aWnt5a, primary screen, biochemical, biotinylated probe, 635/667 nm fluorescence (AID 1113); settings: higher = more signal;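 note: score merges 667 nm fluorescence intensity with signal-to-noise per printed feature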
[17] = small-molecule microarray binders of probe aShh, primary screen, biochemical, biotinylated probe, 635/667 nm fluorescence (AID 1114); settings: higher = more signal;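 note: probe is biotin-labelled aShh protein from a stem cell growth factor screen; measures binding of labelled protein to compounds printed on the slide; score merges feature fluorescence at 667 nm with signal-to-noise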
[18] = small-molecule microarray binders of probe aNog, primary screen, biochemical, biotinylated probe, 635/667 nm fluorescence (AID 1115); settings: higher = more signal;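 note: probe is biotinylated aNog protein used at 0.15 µg/mL for 1 h at 4 C; z-score combines 667 nm fluorescence of each spot with its signal to noise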
[19] = target: Torsin-1A-interacting protein 1 (Homo sapiens) (UniProt Q5JTV8); experiment: LAP1 binders from COS7 cell lysate, primary screen, small-molecule microarray, 635/667 nm fluorescence (AID 1116); settings: COS7-hLAP1 lysate binding, 635 nm fluorescence, higher = more signal
[20] = target: Alpha-bungarotoxin (Bungarus multicinctus) (UniProt P60615); experiment: alpha-bungarotoxin binders on microarray, profiling panel, artefact control for SMM control protein annotation, biochemical, small-molecule microarray, Alexa647 label, 635/667 nm fluorescence (AID 1117); settings: alpha-BTX-A647 binding fluorescence, higher = more signal
Sequence of Alpha-bungarotoxin (Bungarus multicinctus) (P60615 whole entry, looked up): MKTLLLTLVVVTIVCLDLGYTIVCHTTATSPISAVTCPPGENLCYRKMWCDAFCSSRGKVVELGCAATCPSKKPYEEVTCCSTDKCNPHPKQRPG

Sequence of Epidermal growth factor receptor (Homo sapiens) (P00533 whole entry, looked up): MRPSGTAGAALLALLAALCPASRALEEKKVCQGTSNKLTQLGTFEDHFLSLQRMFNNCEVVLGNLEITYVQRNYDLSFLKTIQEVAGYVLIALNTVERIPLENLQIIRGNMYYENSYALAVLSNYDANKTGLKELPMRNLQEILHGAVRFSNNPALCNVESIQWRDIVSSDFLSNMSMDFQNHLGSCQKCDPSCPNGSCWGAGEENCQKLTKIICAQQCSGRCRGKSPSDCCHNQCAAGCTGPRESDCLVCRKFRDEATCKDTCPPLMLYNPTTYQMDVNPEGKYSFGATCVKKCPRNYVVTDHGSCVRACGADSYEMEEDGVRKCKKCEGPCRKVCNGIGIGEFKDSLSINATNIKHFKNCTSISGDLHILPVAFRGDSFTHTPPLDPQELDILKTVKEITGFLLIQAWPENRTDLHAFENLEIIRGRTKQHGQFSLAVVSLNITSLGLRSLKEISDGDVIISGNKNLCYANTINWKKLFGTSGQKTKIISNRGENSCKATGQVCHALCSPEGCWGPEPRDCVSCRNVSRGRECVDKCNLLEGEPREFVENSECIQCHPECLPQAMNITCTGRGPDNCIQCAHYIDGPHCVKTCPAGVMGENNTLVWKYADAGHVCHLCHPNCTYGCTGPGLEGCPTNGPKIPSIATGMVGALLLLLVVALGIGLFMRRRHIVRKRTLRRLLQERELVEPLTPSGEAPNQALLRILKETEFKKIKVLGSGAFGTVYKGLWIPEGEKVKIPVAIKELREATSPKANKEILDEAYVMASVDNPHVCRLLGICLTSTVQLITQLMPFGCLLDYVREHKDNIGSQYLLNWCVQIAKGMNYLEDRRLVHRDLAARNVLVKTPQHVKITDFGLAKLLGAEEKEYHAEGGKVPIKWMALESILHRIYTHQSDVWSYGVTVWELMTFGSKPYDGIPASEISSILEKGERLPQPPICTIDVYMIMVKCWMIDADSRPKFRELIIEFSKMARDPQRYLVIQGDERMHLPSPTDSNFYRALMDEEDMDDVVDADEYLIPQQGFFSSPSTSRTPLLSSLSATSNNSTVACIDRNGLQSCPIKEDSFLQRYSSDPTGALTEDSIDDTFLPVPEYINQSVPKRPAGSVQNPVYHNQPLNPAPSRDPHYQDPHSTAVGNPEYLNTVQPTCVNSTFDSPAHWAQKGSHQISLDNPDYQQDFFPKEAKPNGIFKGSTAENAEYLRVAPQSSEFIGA
Sequence of Follistatin-related protein 3 (Homo sapiens) (O95633 whole entry, looked up): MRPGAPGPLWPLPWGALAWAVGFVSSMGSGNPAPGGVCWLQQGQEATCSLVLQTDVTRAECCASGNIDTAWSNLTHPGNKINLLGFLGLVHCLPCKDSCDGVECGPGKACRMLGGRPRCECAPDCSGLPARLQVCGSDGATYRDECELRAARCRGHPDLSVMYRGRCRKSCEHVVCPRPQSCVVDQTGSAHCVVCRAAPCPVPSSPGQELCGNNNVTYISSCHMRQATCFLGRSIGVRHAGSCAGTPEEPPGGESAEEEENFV
Sequence of Dickkopf-related protein 1 (Homo sapiens) (O94907 whole entry, looked up): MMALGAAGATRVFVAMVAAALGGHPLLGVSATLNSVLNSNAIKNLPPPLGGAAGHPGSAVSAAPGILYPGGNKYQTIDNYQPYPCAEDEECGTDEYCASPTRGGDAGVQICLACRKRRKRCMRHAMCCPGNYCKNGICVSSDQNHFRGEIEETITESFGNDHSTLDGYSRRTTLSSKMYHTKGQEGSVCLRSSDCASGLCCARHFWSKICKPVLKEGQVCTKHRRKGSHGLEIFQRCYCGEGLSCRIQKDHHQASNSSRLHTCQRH
Sequence of Torsin-1A-interacting protein 1 (Homo sapiens) (Q5JTV8 whole entry, looked up): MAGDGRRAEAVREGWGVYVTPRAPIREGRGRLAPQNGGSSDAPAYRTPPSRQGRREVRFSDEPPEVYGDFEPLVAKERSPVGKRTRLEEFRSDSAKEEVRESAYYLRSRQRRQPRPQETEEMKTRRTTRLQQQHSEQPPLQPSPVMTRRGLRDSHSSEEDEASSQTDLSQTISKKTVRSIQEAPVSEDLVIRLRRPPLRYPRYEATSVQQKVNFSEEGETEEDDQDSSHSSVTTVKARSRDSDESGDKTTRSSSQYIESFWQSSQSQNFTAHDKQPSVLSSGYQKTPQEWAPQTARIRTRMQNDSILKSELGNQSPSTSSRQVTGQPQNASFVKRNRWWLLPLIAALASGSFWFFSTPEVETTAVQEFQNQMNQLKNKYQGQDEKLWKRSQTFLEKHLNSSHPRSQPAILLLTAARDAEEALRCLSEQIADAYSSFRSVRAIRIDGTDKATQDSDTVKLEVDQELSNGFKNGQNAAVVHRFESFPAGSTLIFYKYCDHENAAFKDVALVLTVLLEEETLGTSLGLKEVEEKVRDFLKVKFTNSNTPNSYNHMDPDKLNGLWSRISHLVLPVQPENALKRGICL
Sequence of Left-right determination factor 2 (Homo sapiens) (O00292 whole entry, looked up): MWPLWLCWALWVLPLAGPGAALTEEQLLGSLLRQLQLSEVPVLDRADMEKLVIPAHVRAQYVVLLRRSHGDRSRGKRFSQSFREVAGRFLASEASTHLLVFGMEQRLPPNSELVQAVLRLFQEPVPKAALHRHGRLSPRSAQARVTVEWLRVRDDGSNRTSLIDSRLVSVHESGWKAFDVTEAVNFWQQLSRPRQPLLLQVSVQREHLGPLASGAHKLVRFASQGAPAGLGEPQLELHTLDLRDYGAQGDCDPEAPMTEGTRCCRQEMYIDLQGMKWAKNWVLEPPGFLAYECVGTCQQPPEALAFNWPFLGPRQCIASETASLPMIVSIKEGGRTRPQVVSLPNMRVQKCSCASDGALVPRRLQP
Sequence of Fibroblast growth factor 10 (Homo sapiens) (O15520 whole entry, looked up): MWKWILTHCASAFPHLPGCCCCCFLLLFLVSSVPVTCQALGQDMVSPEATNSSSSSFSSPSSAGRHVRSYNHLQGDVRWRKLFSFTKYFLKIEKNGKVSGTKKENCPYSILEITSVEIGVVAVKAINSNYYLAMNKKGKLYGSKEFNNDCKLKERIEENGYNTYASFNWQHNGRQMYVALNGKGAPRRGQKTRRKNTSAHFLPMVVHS

Row | SMILES | composite z-score [1] | composite z-score [2] | composite z-score [3] | z-score [4] | composite z-score [5] | composite z-score [6] | composite z-score [7] | composite z-score [8] | composite z-score [9] | composite z-score [10] | composite z-score [11] | z-score [12] | composite z-score [13] | composite z-score [14] | composite z-score [15] | composite z-score [16] | composite z-score [17] | composite z-score [18] | composite z-score [19] | composite z-score [20]
1 | CC(CCC(=O)OC[C@H]1O[C@H](C#Cc2ccccc2)C=C[C@@H]1Oc1ccc(C)cc1)=NOC(C)CN1CCCc2nc(C)c(C)cc21 (stereo not given in full) | 0.839 | -0.143 | -0.35 | 0.00662 (inactive) | 0.732 | 0.727 | 0.335 | 0.694 | 0.397 | 0.531 | 1.21 | -0.456 | 0.447 | 0.687 | -0.0954 | -0.0944 | -0.0146 | 0.125 | 0.132 | 0.898
2 | CCOC(=O)[C@H](CC(C)C)NC(=O)CCC1CC(OC(=O)NCCc2ccc(F)cc2)CC2(CCCC(COC(=O)NCc3cccc4ccccc34)O2)O1 (stereo not given in full) | 0.66 | -0.0464 | -0.224 | -1.61 (inactive) | 0.176 | 0.121 | 0.55 | 0.135 | 0.678 | -0.583 | 0.548 | -0.893 | 0.824 | 0.239 | -0.364 | -0.156 | -0.237 | -0.497 | 0.219 | 0.0466
3 | C[C@H]1CC[C@@H](C(=O)O)N[C@@H]1c1cccc(N2CCCC2=O)c1 | 0.0371 | -0.154 | -0.496 | -0.00389 (inactive) | 0.184 | 0.631 | 0.376 | 0.285 | 0.153 | 0.292 | 0.4 | 1.09 | 0.263 | -0.438 | -0.55 | -0.178 | -0.2 | -0.181 | 0.0221 | 0.197
4 | CO[C@@H](C1CCCCC1)[C@@H](C)[C@H](OCc1cccc(Br)c1)[C@@H](C)CO | -0.317 | -0.359 | -0.426 | 0.899 (inactive) | 0.512 | -0.314 | 0.823 | 0.171 | 0.385 | 0.247 | -0.18 | -1.88 | 0.481 | -0.434 | 0.318 | -0.139 | -0.0709 | 0.0649 | 0.0682 | -0.378
5 | O=C1[C@H]2[C@H]3[C@H](O)[C@H](O)CC(=NO[C@@H]4O[C@H](CO)[C@@H](O)[C@H](O)[C@H]4O)[C@H]3CC[C@H]2C(=O)N1C[C@@H]1CCCO1 | 0.323 | -0.273 | -0.344 | 0.0676 (inactive) | 0.0269 | -0.027 | 0.522 | 0.0553 | -0.0079 | -0.915 | -0.429 | -0.232 | 0.399 | -0.551 | -1.1 | -0.118 | -0.117 | -0.379 | -0.367 | -0.0473
6 | CC(=O)OC[C@H]1O[C@H](C#CCCc2ccccc2)C=C[C@@H]1OC(C)=O | 1.05 | -0.0993 | -0.438 | 0.181 (inactive) | 0.787 | -0.113 | 0.187 | 0.981 | 1.02 | 0.309 | -0.515 | -1.12 | 0.751 | -0.288 | -0.715 | -0.0721 | 0.0204 | 0.0658 | 0.128 | 1.53
7 | CCOC(=O)CCN1C(=O)[C@H]2[C@H]3[C@H](O)[C@H](O)CC(=NO[C@@H]4O[C@H](CO)[C@@H](O)[C@H](O)[C@H]4O)[C@@H]3CC[C@H]2C1=O | 0.839 | -0.188 | -0.573 | -0.104 (inactive) | 1.04 | 1.26 | 1.05 | 1.37 | 1.27 | 0.898 | 1.21 | 0.891 | 0.809 | -0.896 | -1.99 | -0.0417 | 0.296 | -0.0784 | 0.533 | 0.844
8 | CON=C[C@@H](OC)[C@H](C)C=CCC(=O)OC | -0.387 | -0.171 | -0.165 | -0.165 (inactive) | -0.135 | -0.115 | 0.327 | -0.23 | -0.067 | 0.892 | -1.72 | -0.337 | 0.262 | -0.491 | -0.476 | -0.0573 | 0.0952 | -0.296 | 0.447 | -0.023
9 | CCc1cc2c(nc1CC)CCN(CCC(C)=NOC[C@@H](C)[C@H](OCc1ccccc1)C(C)C)C2 | -0.482 | -0.375 | -0.244 | -1.3 (inactive) | -1.58 | -1.04 | -0.812 | -1.28 | -1.06 | -0.187 | -0.461 | -1.14 | -0.964 | -1.3 | -0.139 | -0.247 | -0.0035 | -0.411 | -0.667 | -0.86
10 | CCN1C(=O)[C@H]2[C@H]3[C@H](O)[C@H](O)CC(=NO[C@H](C)c4cn([C@@H]5COC[C@H]5O)nn4)[C@@H]3CC[C@H]2C1=O | -0.428 | -0.19 | -0.593 | 0.299 (inactive) | 0.46 | -0.162 | 0.219 | -0.169 | 0.451 | -0.322 | -0.137 | -0.936 | 0.684 | -0.3 | -0.4 | -0.0445 | -0.291 | 0.0043 | -0.0938 | -0.23
